# Test results reported in PubChem BioAssay (NCATS).
# Where “and” joins values, the source holds several entries; their conditions need not be identical. Equal entries are not always repeated. Unmarked numbers belong to inactive results. Inconclusive results are not listed. Calls of active or inactive are those of the source. Unless noted, calls follow the shape of the full dose curve.
# Test system: not listed separately
# Test: Cell Viability - LYMP2-020 (AID 986; active = well fitted curve in the direction sought with a large enough effect; an effect the other way counts as inactive or inconclusive;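 also: plate controls were DMSO only for no effect and tetraoctylammonium bromide at 92 µM for full effect; nearly all actives have a fitted effect of over 55% in size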)
# Conditions: series mostly up to 92.2 µM
# In short: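 Human lymphoblastoid cells, 2500/well, were pre-incubated 5 hr at 37 C, then exposed to compounds for 24 hr at 37 C in complete medium. Intracellular ATP was read by CellTiter-Glo luminescence, and AC50 was derived by Hill fitting of concentration-response data.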
row,Compound,Potency
1,Nc1ccc(O)c(C(=O)O)c1,inactive
2,S=c1[nH]c2ccccc2s1,inactive
3,O=C1CN(/N=C/c2ccc([N+](=O)[O-])o2)C(=O)N1,inactive

# Molecular target: Alpha-galactosidase A (Homo sapiens) (UniProt P06280)
# Sequence (P06280 whole entry, looked up): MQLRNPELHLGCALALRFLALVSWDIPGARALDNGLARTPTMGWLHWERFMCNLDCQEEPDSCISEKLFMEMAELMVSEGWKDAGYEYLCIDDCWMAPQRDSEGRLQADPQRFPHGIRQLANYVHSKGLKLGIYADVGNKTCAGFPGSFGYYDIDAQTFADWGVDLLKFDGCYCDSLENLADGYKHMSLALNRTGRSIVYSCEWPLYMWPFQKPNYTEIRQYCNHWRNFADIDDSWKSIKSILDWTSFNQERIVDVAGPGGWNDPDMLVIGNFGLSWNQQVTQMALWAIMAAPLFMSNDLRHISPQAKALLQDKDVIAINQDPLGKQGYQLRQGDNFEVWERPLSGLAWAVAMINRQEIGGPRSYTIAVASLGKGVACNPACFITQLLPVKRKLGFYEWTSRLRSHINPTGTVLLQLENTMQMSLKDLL
# Test: Counterscreen for Glucocerebrosidase Inhibitors: qHTS Assay for Human alpha-Galactosidase at pH 4.5 (AID 992; active = well fitted curve in the direction sought with a large enough effect; an effect the other way counts as inactive or inconclusive; also: 0% is about no effect)
# Conditions: purified enzyme, fluorogenic substrate; series mostly up to 76.9 µM
# In short: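 Quantitative HTS: compounds tested from 0.7 nM up to 77 uM against 2 nM enzyme with 80 uM 4-MU alpha-D-galactopyranoside. The 20 min room-temperature reaction is stopped with 1M NaOH/1M glycine, pH 10.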
row,Compound,outcome
1,O=c1[nH]c2cc(Cl)c(Cl)cc2[nH]c1=O,inactive
2,N[C@H](CCCP(=O)(O)O)C(=O)O,inactive
3,CC(C)NC[C@H](O)COc1cccc2[nH]ccc12,inactive
4,Oc1ccccc1O,inactive
5,O=S(=O)(c1cccc2c(I)cccc12)N1CCCNCC1,inactive
6,CCCCCCCC/C=C\CCCCCCCC(=O)NCCO,inactive
7,COc1cc(OC)c(/C=C2/C(=O)Nc3ccccc32)c(OC)c1,inactive
8,NCCCS(=O)(=O)O,inactive
9,CCCN(CC1CC1)c1nc(C)nc(Nc2c(Cl)cc(Cl)cc2Cl)c1Cl,inactive
10,CCN1/C(=C/C(C)=O)Sc2ccc(OC)cc21,inactive
11,O=C1NC(O)=NC1(c1ccccc1)c1ccccc1,inactive
12,O=C(c1cc(O)c(O)c([N+](=O)[O-])c1)c1ccccc1F,inactive
13,O=c1[nH]c2ccccc2n1CCCN1CCN(C(c2ccccc2)c2ccccc2)CC1,inactive
14,O=C(Nc1cccc(C(=O)Nc2ccc(S(=O)(=O)O)c3cc(S(=O)(=O)O)cc(S(=O)(=O)O)c23)c1)Nc1cccc(C(=O)Nc2ccc(S(=O)(=O)O)c3cc(S(=O)(=O)O)cc(S(=O)(=O)O)c23)c1,inactive

# Test system: not listed separately
# Test: Cell Viability - LYMP1-002 - Assay at 24 hr (AID 993; active = well fitted curve in the direction sought with a large enough effect; an effect the other way counts as inactive or inconclusive; also: % is scaled to controls: 0 for no effect and ±100 for the full control effect)
# Conditions: LYMP1-002 lymphoblastoid cells viability; series mostly up to 92.2 µM
# In short: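 Human lymphoblastoid LYMP1-002 cells, 2500/well in complete medium, were treated with compounds for 24 h at 37 C; intracellular ATP was read by CellTiter-Glo luminescence. AC50 values came from Hill-equation fits of qHTS concentration-response data.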
row,Compound,Potency
1,Nc1ccc(O)c(C(=O)O)c1,inactive
2,Oc1ccccc1O,inactive
3,S=c1[nH]c2ccccc2s1,inactive
4,O=C1CN(/N=C/c2ccc([N+](=O)[O-])o2)C(=O)N1,inactive

# Molecular target: alpha-glucosidase (Oryza sativa, rice) (UniProt Q653V4)
# Test: Counterscreen for Glucocerebrosidase Inhibitors: qHTS Assay for Rice alpha-Glucosidase at pH 5.0 (AID 997; active = well fitted curve in the direction sought with a large enough effect; an effect the other way counts as inactive or inconclusive;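 also: 0% = full activity with enzyme and -100% = basal without enzyme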)
# Conditions: rice alpha-glucosidase enzyme activity; series mostly up to 76.9 µM
# In short: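 Rice alpha-glucosidase (4 nM final) with 400 uM 4-methylumbelliferyl-alpha-D-glucopyranoside in citrate buffer pH 5.0, 20 min at room temperature, stopped at pH 10; fluorescence 365/440 nm, compounds 0.7 nM–77 uM, AC50 from Hill fits.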
row,Compound,outcome
1,O=c1[nH]c2cc(Cl)c(Cl)cc2[nH]c1=O,inactive
2,N[C@H](CCCP(=O)(O)O)C(=O)O,inactive
3,CC(C)NC[C@H](O)COc1cccc2[nH]ccc12,inactive
4,Oc1ccccc1O,inactive
5,O=S(=O)(c1cccc2c(I)cccc12)N1CCCNCC1,inactive
6,CCCCCCCC/C=C\CCCCCCCC(=O)NCCO,inactive
7,COc1cc(OC)c(/C=C2/C(=O)Nc3ccccc32)c(OC)c1,inactive
8,NCCCS(=O)(=O)O,inactive
9,CCCN(CC1CC1)c1nc(C)nc(Nc2c(Cl)cc(Cl)cc2Cl)c1Cl,inactive
10,CCN1/C(=C/C(C)=O)Sc2ccc(OC)cc21,inactive
11,O=C1NC(O)=NC1(c1ccccc1)c1ccccc1,inactive
12,O=C(c1cc(O)c(O)c([N+](=O)[O-])c1)c1ccccc1F,inactive
13,O=c1[nH]c2ccccc2n1CCCN1CCN(C(c2ccccc2)c2ccccc2)CC1,inactive
14,O=C(Nc1cccc(C(=O)Nc2ccc(S(=O)(=O)O)c3cc(S(=O)(=O)O)cc(S(=O)(=O)O)c23)c1)Nc1cccc(C(=O)Nc2ccc(S(=O)(=O)O)c3cc(S(=O)(=O)O)cc(S(=O)(=O)O)c23)c1,inactive

# Test system: not listed separately
# Test: qHTS Assay for Lipid Storage Modulators (AID 1519); also: % is scaled to controls: 0 for no effect and ±100 for the full control effect
# Conditions: Drosophila S3 cells, BODIPY lipid droplet/cell ratio, laser cytometry; at 25.7 µM (top of the series); cells loaded with oleic acid
# In short: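 Cells seeded at 5,000 per well were treated with compounds over a concentration series and loaded with oleic acid (400 uM, as added). Lipid droplet fluorescence (488 nm excitation, 500-530 nm channel) was read by laser-scanning cytometry and normalized to 20 uM Triacsin C.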
row,Compound,"activity change, negative = inhibition [%]"
1,O=C(O)Cc1ccc(-c2ccccc2)cc1,1.48
2,Nc1ccc(O)c(C(=O)O)c1,1.25
3,Cc1c(Nc2ncccc2C(=O)O)cccc1C(F)(F)F,-1.24
4,CCCSc1ccc2nc(NC(=O)OC)[nH]c2c1,-1.88
5,Cc1c(N)c(=O)n(-c2ccccc2)n1C,-0.255

# Same assay, conditions: Drosophila S3 cells, BODIPY lipid droplet/cell ratio, laser cytometry; at 57.5 µM (top of the series); cells loaded with oleic acid
row,Compound,"activity change, negative = inhibition"
1,O=c1[nH]c2cc(Cl)c(Cl)cc2[nH]c1=O,-0.911%
2,Oc1c(Br)cc(Br)c2cccnc12,1.03%
3,COc1cc(NC(C)CCCN)c2ncccc2c1 (stereo not drawn),7.1%
4,N[C@H](CCCP(=O)(O)O)C(=O)O,2.93% and -1.99%
5,CCCCCCCCCCCCCCCCCCNC(=O)OCC(COP(=O)([O-])OCC[n+]1ccsc1)OC (stereo not drawn),0.643%
6,O=c1cc(-c2ccccc2)oc2c(O)c(O)ccc12,-5.17%
7,CCCCCCCCCCCCCCCCCC(=O)NCC(COP(=O)([O-])OCC[N+](C)(C)C)OCC (stereo not drawn),-1.69%
8,O=C(O)CCCC[C@@H]1CCSS1,-3.03%
9,CC(C)NC[C@H](O)COc1cccc2[nH]ccc12,1.59%
10,CCCSc1ccc2nc(NC(=O)OC)[nH]c2c1,9.19%
11,Oc1ccccc1O,-4.75%
12,O=S(=O)(c1cccc2c(I)cccc12)N1CCCNCC1,1.19%
13,CCCCCCCC/C=C\CCCCCCCC(=O)NCCO,1.41%
14,COc1cc(OC)c(/C=C2/C(=O)Nc3ccccc32)c(OC)c1,-1.27%
15,NCCCS(=O)(=O)O,4.47%
16,CCCN(CC1CC1)c1nc(C)nc(Nc2c(Cl)cc(Cl)cc2Cl)c1Cl,-0.101%
17,O=C(/C=C/c1ccc(O)c(O)c1)OCCc1ccccc1,-2.35% and -20.7%

row,Compound,"activity change, negative = inhibition"
1,Nc1nc(Cl)nc2c1ncn2[C@@H]1O[C@H](CO)[C@@H](O)[C@H]1O,5.13%
2,S=c1[nH]c2ccccc2s1,12%
3,CN(C)c1ccc(/C=C2\C(=O)Nc3ccccc32)cc1,0.655%
4,S=C(S)OC1CC2CC1C1CCCC21 (stereo not drawn),-2.21%
5,CCCCCCCCCCCCCCCC(=O)NCC(COP(=O)([O-])OCC[N+](C)(C)C)OCC (stereo not drawn),-0.558%
6,O=C(OCc1ccccc1)c1ccccc1,9.34%
7,C[C@@H](CN1CCC(Cc2ccccc2)CC1)[C@@H](O)c1ccc(O)cc1,0.466%
8,N=C(N)N,4.02%
9,CCN1/C(=C/C(C)=O)Sc2ccc(OC)cc21,0.847%
10,Cc1c(N)c(=O)n(-c2ccccc2)n1C,3.79%
11,O=C1NC(O)=NC1(c1ccccc1)c1ccccc1,1.6%
12,O=C(c1cc(O)c(O)c([N+](=O)[O-])c1)c1ccccc1F,-2.67%
13,O=c1[nH]c2ccccc2n1CCCN1CCN(C(c2ccccc2)c2ccccc2)CC1,0.533%
14,CCCCCCCCCCCCCCCC(=O)OC(CC(=O)O)C[N+](C)(C)C (stereo not drawn),-1.01%
15,O=C1CN(/N=C/c2ccc([N+](=O)[O-])o2)C(=O)N1,8.89%
16,O=C(Nc1cccc(C(=O)Nc2ccc(S(=O)(=O)O)c3cc(S(=O)(=O)O)cc(S(=O)(=O)O)c23)c1)Nc1cccc(C(=O)Nc2ccc(S(=O)(=O)O)c3cc(S(=O)(=O)O)cc(S(=O)(=O)O)c23)c1,2.61%
